Experimental findings from PubChem BioAssay are described below.

The structures appear in SMILES notation. The source made the active and inactive calls.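 Rule for the calls: active = compounds whose cell count with miR-34 switched on is under 0.7 times the count with it off; inactive = the rest.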

This assay can be described thus: sensitizers of A549 cells to miR-34 induction, primary screen, imaging, A549 dox-inducible miR-34, nuclei and caspase counts (AID 1347080). Note: test concentration not given here. The conditions noted are these: A549 miR-34 inducible, Hoechst nuclei count, 48 h.
Where [1] appears, read: stronger effect = lower value, cell number ratio, induced over uninduced.
The mark [2] stands for this setting: measured here: relative caspase fold change +Dox/-Dox.
The mark [3] stands for this setting: measured here: total cells with miR-34 induction, stronger effect = lower value.
Setting [4] is: measured here: total cells without miR-34 induction.

For `CCCCC[C@H](O)/C=C/[C@@H]1[C@@H](CCCCCCC(=O)O)[C@H](O)C[C@@H]1O`, the fold change is, setting by setting: under setting [1], 0.98 (inactive); under setting [2], 1.16. Besides, the cell count by setting is: under setting [3], 6220; under setting [4], 6350.
For the compound `CCCCC[C@H](O)/C=C/[C@@H]1[C@H]2C/C=C\CCCC(=O)O[C@H]2C[C@H]1O`, the fold change reads like this: under setting [1], 0.977 (inactive); under setting [2], 1.29. The cell count reads like this: under setting [3], 5860; under setting [4], 5990.
Take `CCCCCCCC/C=C/CCCCCCCC(=O)O`: the fold change was 1.1 (inactive) under setting [1] and 0.875 under setting [2]. Also, the cell count is, setting by setting: under setting [3], 6340; under setting [4], 5750.
On to `C=C1C[C@H](O)[C@H](C/C=C\CCCC(=O)O)[C@H]1/C=C/C(=O)CCCCC`, for which the fold change is, setting by setting: under setting [1], 1.11 (inactive); under setting [2], 1.24. In addition, the cell count reads like this: under setting [3], 5720; under setting [4], 5160.
For `CCCCCCCC/C=C\CCCCCCCCCCCC(N)=O`, the fold change runs as follows: under setting [1], 1.07 (inactive); under setting [2], 0.823. The cell count under setting [3] stood at 6240 and the cell count under setting [4] was determined as 5820.
For `O=C1C(c2ccccc2)N(c2ccc(Br)cc2)C(=O)N1c1ccc(Br)cc1` (stereo not given), the fold change reads like this: under setting [1], 0.936 (inactive); under setting [2], 0.667. The cell count runs as follows: under setting [3], 5960; under setting [4], 6370.
On to `CCCCC[C@H](O)/C=C/[C@H]1[C@H](O)CC(=O)[C@@H]1CC(=O)CCCCC(=O)O`, for which the fold change runs as follows: under setting [1], 0.96 (inactive); under setting [2], 1.25. Besides, the cell count is, setting by setting: under setting [3], 6410; under setting [4], 6680.
On the same counts, the results for `O=C(O)CCC/C=C\C[C@@H]1C(=O)C[C@@H](O)[C@@H]1/C=C/[C@@H](O)CCc1ccccc1` are 0.867 (inactive), 0.324, 5200 and 6000.
Regarding `CCCCCCCCCCCCCCCCCC(=O)NCCS(=O)(=O)O`, the fold change is 1.11 (inactive) under setting [1] and 0.61 under setting [2]. In addition, the cell count is 6120 under setting [3] and 5530 under setting [4].
As for `CCCCC/C=C/C/C=C/CCCCCCCC(=O)O`, the fold change by setting is: under setting [1], 1.12 (inactive); under setting [2], 0.989. Besides, the cell count turned out to be 6880 under setting [3] and 6150 under setting [4].
Take `OC[C@H]1O[C@H](O[C@H]2[C@H](O)[C@@H](O)[C@H](O)O[C@@H]2CO)[C@H](O)[C@@H](O)[C@@H]1O`: the fold change runs as follows: under setting [1], 0.99 (inactive); under setting [2], 0.551. Also, the cell count by setting is: under setting [3], 8780; under setting [4], 8870.
`CCCCCCCCCCCCCCCC(=O)OCC`: the fold change by setting is: under setting [1], 0.854 (inactive); under setting [2], 0.575. For the same compound, the cell count by setting is: under setting [3], 5080; under setting [4], 5950.
For the compound `Cc1c(C)c2c(c(C)c1O)CCC(C)(CCCC(C)C(=O)O)O2` (stereo not given), the fold change was 0.962 (inactive) under setting [1] and 0.303 under setting [2]. Besides, the cell count under setting [3] amounted to 5890 and the cell count under setting [4] was determined as 6120.
For the compound `CC/C=C\C/C=C\C/C=C\C/C=C\C/C=C\C/C=C\CCC(=O)NCCO`, the fold change runs as follows: under setting [1], 0.934 (inactive); under setting [2], 0.411. Moreover, the cell count under setting [3] is 5920 and the cell count under setting [4] is 6340.
On to `CCCCCCCC/C=C\CCCCCCCC(=O)N[C@H](CO)Cc1ccc(O)cc1`, for which the fold change by setting is: under setting [1], 1.03 (inactive); under setting [2], 1.33. Moreover, the cell count under setting [3] came to 6010 and the cell count under setting [4] is 5860.
`CCC(O)/C=C/C=O` (stereo not given): the fold change under setting [1] is 0.941 (inactive) and the fold change under setting [2] came to 1.21. Also, the cell count is, setting by setting: under setting [3], 5860; under setting [4], 6230.
Consider `CCCCCCC(=O)SC[C@H](COP(=O)([O-])OCC[N+](C)(C)C)SC(=O)CCCCCC`, for which the fold change by setting is: under setting [1], 0.918 (inactive); under setting [2], 0.72. In addition, the cell count under setting [3] was found to be 5570 and the cell count under setting [4] was 6070.
For the compound `CCCCCCCCCCCCCCCCOC[C@H](COP(=O)([O-])OCC[N+](C)(C)C)OC(=O)CCC`, the fold change by setting is: under setting [1], 0.868 (inactive); under setting [2], 0.912. The cell count by setting is: under setting [3], 5110; under setting [4], 5890.
`COC(=O)[C@H](Cc1ccccc1)NC(=O)/C=C/c1ccc(O)cc1`: the fold change is, setting by setting: under setting [1], 1 (inactive); under setting [2], 0.674. Also, the cell count under setting [3] is 6500 and the cell count under setting [4] turned out to be 6490.
As for `CCCCC[C@H](O)/C=C/[C@@H]1C(C/C=C\CCCCN(C)C)[C@@H](O)C[C@H]1O` (stereo not given in full), the fold change is 0.95 (inactive) under setting [1] and 1.02 under setting [2]. The cell count under setting [3] worked out at 5640 and the cell count under setting [4] came out at 5940.
Take `CC1=C(CC/C(C)=C/CCC2C=CC(C3=CC(=O)OC3O)OC2O)C(C)(C)CCC1` (stereo not given): the fold change by setting is: under setting [1], 0.908 (inactive); under setting [2], 0.704. The cell count is 1170 under setting [3] and 1290 under setting [4].
On the same counts, the results for `CCCCC/C=C\C/C=C\C/C=C\C/C=C\CCCCN1C(=O)C=CC1=O` are 0.86 (inactive), 0.663, 5540 and 6440.
For `COC(=O)CCC[C@H](O)[C@H](O)CO`, the fold change runs as follows: under setting [1], 1.05 (inactive); under setting [2], 0.845. Moreover, the cell count was 5290 under setting [3] and 5040 under setting [4].
Take `CCCCCCCCCCCC(=O)c1nc2ncccc2o1`: the fold change was 0.934 (inactive) under setting [1] and 1.01 under setting [2]. Moreover, the cell count reads like this: under setting [3], 5110; under setting [4], 5460.
Regarding `CCCCCCCCCCCCCCCCCC(=O)N[C@H]1CCOC1=O`, the fold change was 1.11 (inactive) under setting [1] and 1.44 under setting [2]. The cell count reads like this: under setting [3], 6650; under setting [4], 6000.
For `CCCCC[C@H](O)/C=C/[C@@H]1c2cc(CCCCC(=O)O)n(-c3ccccc3)c2C[C@H]1O`, the fold change reads like this: under setting [1], 0.958 (inactive); under setting [2], 1.14. The cell count by setting is: under setting [3], 6340; under setting [4], 6620.
Regarding `O=P(O)(O)OC1[C@H](O)[C@H](O)C(O)[C@H](O)[C@H]1O` (stereo not given in full), the fold change under setting [1] was 1.11 (inactive) and the fold change under setting [2] was 0.357. Moreover, the cell count was found to be 6420 under setting [3] and 5790 under setting [4].
As for `CCCCCCCCCCCC1N[C@H](C(=O)O)CS1` (stereo not given in full), the fold change is 0.939 (inactive) under setting [1] and 1.06 under setting [2]. The cell count reads like this: under setting [3], 5330; under setting [4], 5670.
Take `CC/C(=C\C(=N/O)C(N)=O)C(C)[N+](=O)[O-]` (stereo not given): the fold change under setting [1] is 1.05 (inactive) and the fold change under setting [2] was determined as 1.1. The cell count by setting is: under setting [3], 6540; under setting [4], 6230.
For `C/C=C/C[C@@H](C)[C@@H](O)[C@H]1C(=O)N[C@@H](CC)C(=O)N(C)CC(=O)N(C)[C@@H](CC(C)C)C(=O)N[C@@H](C(C)C)C(=O)N(C)[C@@H](CC(C)C)C(=O)N[C@@H](C)C(=O)NC(C)C(=O)N(C)[C@@H](CC(C)C)C(=O)N(C)[C@@H](CC(C)C)C(=O)N(C)[C@@H](C(C)C)C(=O)N1C` (stereo not given in full), the fold change is, setting by setting: under setting [1], 1.02 (inactive); under setting [2], 1.6. The cell count is, setting by setting: under setting [3], 2270; under setting [4], 2230.
